Source: PubChem BioAssay (NCI)
Where “and” joins values, the source holds several entries; their conditions need not be identical. Equal entries are not always repeated. Compounds without any hit were thinned out: in the full panel of roughly 79,000, 15% have a hit. Calls of active or inactive are those of the source. Cut-off read from the data, not from the text of the source: active = growth inhibition above about 70%; inactive = the rest.

Experiment: NCI Yeast Anticancer Drug Screen. Data for the sgs1 mgt1 strain (AID 161);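 note: 0% = growth of cultures given vehicle only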
Settings: S. cerevisiae sgs1 mgt1 strain, active compounds read high; at 50.0 µM unless noted
In short: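 Percent growth inhibition was derived by comparing compound-exposed mutant yeast with vehicle-exposed cultures. The strain carries alterations in DNA damage repair.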

SMILES | growth inhibition
COc1ccc(-n2c(CCC(=O)O)nc3c2C(=O)c2ccccc2C3=O)cc1 | 34% (inactive)
COc1ccc(C(=O)O)c(Cc2ccc3ccccc3c2)c1 | 4.3% (inactive)
OCC(O)Cc1ccccc1 (stereo not given) | 3.2% (inactive)
CCCCCCCCCCCCCCCCCC(=O)CBr | 10.9% (inactive)
CC(=O)[C@@]1(O)CC[C@H]2[C@@H]3CC[C@@H]4C[C@H](O)CC[C@]4(C)[C@H]3[C@H](O)C[C@@]21C | 8% (inactive)
CC1=C/C(O)CC(=O)Cc2nc(co2)C(=O)N2CCC=C2C(=O)OC(C(C)C)C(C)/C=C\C(=O)NC/C=C\1 (stereo not given) | 22.7% (inactive) and 0.6% (inactive)
O=c1oc2ccccc2c(O)c1Cc1ccccc1Cc1c(O)c2ccccc2oc1=O | -13.2% (inactive)
O=[N+]([O-])c1ccccc1/C=C/c1ccccn1 | -3.55% (inactive)
COCS(=O)(=O)c1ccccc1 | 11.8% (inactive)
COc1ccc(C(N2CCNCC2)N2CCNCC2)cc1 | 19.6% (inactive)
N#CCCOc1ccc(N)cc1 | 7.15% (inactive)
O=C1/C(=C\C=C\c2ccccc2)CCCC/C1=C\C=C\c1ccccc1 | -0.95% (inactive)
CS/C(=N\c1nccs1)NC(=O)c1cccc(Cl)c1 | 30.2% (inactive)
Oc1c(CN2CCOCC2)ccc(CN2CCOCC2)c1O | -14.1% (inactive)
COc1ccc(NC(=O)c2ccc(OC)cc2)cc1 | 5.2% (inactive)
CS(=O)(=O)OCCN(CCOS(C)(=O)=O)c1ccc([N+](=O)[O-])cc1[N+](=O)[O-] | -0.2% (inactive)
O=C(OC(c1ccccc1)C(c1ccccc1)N1CCOCC1)c1ccc([N+](=O)[O-])cc1 (stereo not given) | 55.4% (inactive)
c1ccc(CN2CCOC2)cc1 | -13.1% (inactive)
COc1cc(N=C=S)ccc1NC(=O)c1cc(Br)cc(Br)c1O | 46.6% (inactive)
N#CCCCCCOCCOCCOCCOCCOCCCCCC#N | -10.2% (inactive)

SMILES | growth inhibition
N#C/C(=C/c1ccccc1)c1ccccc1 | 24.6% (inactive)
CC(C)N(CC(C)(C)O)C(=O)c1ccccc1 | 17.1% (inactive)
CC(C)CNC(=O)c1ccccc1Cl | -5.4% (inactive)
O=C(CSS(=O)(=O)O)Nc1ccccc1 | 7.5% (inactive)
Cc1ccc(Nc2cc(C(=O)O)c(Nc3ccc(C)cc3)cc2C(=O)O)cc1 | 12.3% (inactive)
Cc1sc2ccccc2[n+]1CCC(=O)O | -38.6% (inactive)
CC(C)c1ccc(C2NC(c3ccccc3)c3c(ccc4ccccc34)O2)cc1 (stereo not given) | 6.1% (inactive)
C/C(CC(=O)Nc1cc(C)ccc1C)=N\NC(=O)c1ccncc1 | 10.7% (inactive)
O=S(=O)(N/N=C/c1cccc(Cl)c1Cl)c1ccccc1 | 4.4% (inactive)
COc1cc(Cc2nccc3cc(OC)c(OC)cc23)c(C(C)=O)cc1OC | 19.1% (inactive)
CCOC(=O)c1c[nH]c2c(Cl)c(Cl)ccc2c1=O | -1.1% (inactive)
COc1ccc(C(=O)Oc2ccccc2C(C)=O)cc1 | 0.7% (inactive)
O=Cc1cccc2ccc3cccc(C(=O)Cl)c3c12 | 37.8% (inactive)
O=C(CCCn1ccnc1[N+](=O)[O-])NCCn1cnc([N+](=O)[O-])n1 | -6.05% (inactive)
O=C(O)CCc1[nH]c(I)nc1I | 5.3% (inactive)
CCCSc1ncnc2nc[nH]c12 | 9.7% (inactive)
Cc1ccc(-c2c(C#N)c(O)n(NS(=O)(=O)c3ccccc3)c(=O)c2C#N)cc1 | -30.4% (inactive)
Cc1nc2ncnc(N)c2[nH]1 | -12.5% (inactive)
COC1C(O)C(n2ncc3c(SC)nc(SC)nc32)OC1C(O)CO (stereo not given) | -16.2% (inactive)
CC1=NN(C(=O)c2ccccc2O)C(=O)/C1=C/c1ccccc1O | -14.8% (inactive)

Experiment: NCI Yeast Anticancer Drug Screen. Data for the cln2 rad14 strain (AID 165);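 note: 0% = growth equal to vehicle treated cultures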
Settings: S. cerevisiae cln2 rad14 strain, active compounds read high; at 50.0 µM unless noted
In short: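 Yeast carrying cln2 and rad14 alterations (cell cycle control and DNA damage repair) were exposed to compounds. Growth inhibition was measured against vehicle-treated controls.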

SMILES | growth inhibition
COc1ccc(-n2c(CCC(=O)O)nc3c2C(=O)c2ccccc2C3=O)cc1 | 49% (inactive)
COc1ccc(C(=O)O)c(Cc2ccc3ccccc3c2)c1 | 10% (inactive)
OCC(O)Cc1ccccc1 (stereo not given) | -13.1% (inactive)
CCCCCCCCCCCCCCCCCC(=O)CBr | -25.4% (inactive)
CC(=O)[C@@]1(O)CC[C@H]2[C@@H]3CC[C@@H]4C[C@H](O)CC[C@]4(C)[C@H]3[C@H](O)C[C@@]21C | -34.1% (inactive)
CC1=C/C(O)CC(=O)Cc2nc(co2)C(=O)N2CCC=C2C(=O)OC(C(C)C)C(C)/C=C\C(=O)NC/C=C\1 (stereo not given) | 13.9% (inactive) and 5.6% (inactive)
O=c1oc2ccccc2c(O)c1Cc1ccccc1Cc1c(O)c2ccccc2oc1=O | 10.9% (inactive)
O=[N+]([O-])c1ccccc1/C=C/c1ccccn1 | 20% (inactive)
COCS(=O)(=O)c1ccccc1 | 14.3% (inactive)
COc1ccc(C(N2CCNCC2)N2CCNCC2)cc1 | -30.1% (inactive)
N#CCCOc1ccc(N)cc1 | 3.75% (inactive)
O=C1/C(=C\C=C\c2ccccc2)CCCC/C1=C\C=C\c1ccccc1 | 5.95% (inactive)
CS/C(=N\c1nccs1)NC(=O)c1cccc(Cl)c1 | 18.8% (inactive)
Oc1c(CN2CCOCC2)ccc(CN2CCOCC2)c1O | 4.55% (inactive)
COc1ccc(NC(=O)c2ccc(OC)cc2)cc1 | 1.95% (inactive)
CS(=O)(=O)OCCN(CCOS(C)(=O)=O)c1ccc([N+](=O)[O-])cc1[N+](=O)[O-] | 24.8% (inactive)
O=C(OC(c1ccccc1)C(c1ccccc1)N1CCOCC1)c1ccc([N+](=O)[O-])cc1 (stereo not given) | -4.9% (inactive)
c1ccc(CN2CCOC2)cc1 | 11% (inactive)
COc1cc(N=C=S)ccc1NC(=O)c1cc(Br)cc(Br)c1O | 31.2% (inactive)
N#CCCCCCOCCOCCOCCOCCOCCCCCC#N | 12.7% (inactive)

SMILES | growth inhibition
N#C/C(=C/c1ccccc1)c1ccccc1 | 14.5% (inactive)
CC(C)N(CC(C)(C)O)C(=O)c1ccccc1 | 6.1% (inactive)
CC(C)CNC(=O)c1ccccc1Cl | -32.4% (inactive)
O=C(CSS(=O)(=O)O)Nc1ccccc1 | 14.6% (inactive)
Cc1ccc(Nc2cc(C(=O)O)c(Nc3ccc(C)cc3)cc2C(=O)O)cc1 | 33.4% (inactive)
Cc1sc2ccccc2[n+]1CCC(=O)O | -72.8% (inactive)
CC(C)c1ccc(C2NC(c3ccccc3)c3c(ccc4ccccc34)O2)cc1 (stereo not given) | 0.5% (inactive)
C/C(CC(=O)Nc1cc(C)ccc1C)=N\NC(=O)c1ccncc1 | 22.7% (inactive)
O=S(=O)(N/N=C/c1cccc(Cl)c1Cl)c1ccccc1 | -37.6% (inactive)
COc1cc(Cc2nccc3cc(OC)c(OC)cc23)c(C(C)=O)cc1OC | 14.1% (inactive)
CCOC(=O)c1c[nH]c2c(Cl)c(Cl)ccc2c1=O | 12.9% (inactive)
COc1ccc(C(=O)Oc2ccccc2C(C)=O)cc1 | -24.6% (inactive)
O=Cc1cccc2ccc3cccc(C(=O)Cl)c3c12 | 18% (inactive)
O=C(CCCn1ccnc1[N+](=O)[O-])NCCn1cnc([N+](=O)[O-])n1 | -6.2% (inactive)
O=C(O)CCc1[nH]c(I)nc1I | -0.7% (inactive)
CCCSc1ncnc2nc[nH]c12 | -15.1% (inactive)
Cc1ccc(-c2c(C#N)c(O)n(NS(=O)(=O)c3ccccc3)c(=O)c2C#N)cc1 | 0.8% (inactive)
Cc1nc2ncnc(N)c2[nH]1 | -28.7% (inactive)
COC1C(O)C(n2ncc3c(SC)nc(SC)nc32)OC1C(O)CO (stereo not given) | 8.95% (inactive)
CC1=NN(C(=O)c2ccccc2O)C(=O)/C1=C/c1ccccc1O | -9.7% (inactive)
